Assay results: the supplement of paper PMC6555819

These sequences were tested on PPARg:RXRa 30nM:10nM, anti-RXR (NR concentration 30 nM, RXRa partner concentration 10 nM) (assay: PBM binding z-score (relative to random genomic background probes); higher = stronger binding; sequences stand for … in GC…GCGATTGACAGCGTAGAATGAAGG).
How it was run: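 Random background probes are the reference for binding z-scores. These scores derive from regression-normalized fluorescence on custom Agilent 4×180K protein-binding microarrays incubated 1 h with ligand-free nuclear receptor dimers. Binding was detected with antibodies against each partner (one per run).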

In order of falling PBM binding z-score:
1. CCTACTGGGCCAAAGGTTATTGATTCCAATGCTC  8.72
2. CGTCGAAGGTCAAAGGTCAGTGAAGAGATGACGG  7.87
3. TCTACAGGGTCAAAGGCCAGAGTACGAATGTCGA  5.3
4. TCTCGGAGGAGACGAAAGGTCAGAGCTCGACATC  3.66
5. TCATATAGGTAAATGCTAGGTGAGAGTCCGATCT  3.39
6. GATACAGGGTCACCTAGAGGCCAGAGTATGGAAA  2.71
7. CGTCAAAGTTCAACTAAGGTACCGTAAAGCACGC  2.29
8. CCTACTGGGACACGAAAGGTCATTGATTCAGTGA  2.24
9. TTACCAAGGTGTAAGGTCGTTGATGCACGCCTTG  1.99
10. TCTCGGAGGACACGAGAGGTCAGAGCTCGACATC  1.53
11. TCTAGCAGGCCAGAGGATCACTCAAGAGGTACGG  1.53
12. TGAATGAGATTAAAGATCAGGGAACGTGGCGTCG  1.3
13. CGTCCAAGGTCAATGGTAGGTCAGTGAAAGCATT  1.28
14. CTGGAAAGGTCGTGCTCAGGTGAGTATACCAAAC  1.04
15. TGAATGAGTTTATAAGATCAGGGAACGTTGCAAA  0.73
16. TGAATGAGGTTATACGATCAGGGAACGTTGCAAA  0.555
17. GTACGAAGGTGAATAGGTCGTTGATGAGTAGGCG  0.421
18. TTACCAAGGTGAAAGTCGTTGATCCCTCTGTAGA  0.371
19. TGTTGTAGATCAACAGGAGGTTAAGAAAGATCGA  0.304
20. ATCTCTAGGTAAAGATAGTTCGGTGAATGCAAAT  0.192
21. AGAACGAGGGCACGCTGAGTTGAAAGCAGAGTAG  0.0784
22. GATACAGTGTCAGCTAGAGGCCAGAGTATGGAAA  -0.273
